Where “and” joins values, the source holds several entries; their conditions need not be identical. Equal entries are not always repeated. Records with an inconclusive call do not appear. For some of these results: Entries with a potency or affinity are not part of this list. Calls of active or inactive are those of the source.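 Rule for the calls, unless noted: active = at least 20% inhibition of 6-phosphogluconate dehydrogenase activity; inactive = the rest.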
Key:
[1] = liver-stage malaria parasite growth inhibition, primary screen, cell-based, HepG2, luciferase luminescence, HepG2 viability (AID 624349; in the data active = parasite load remaining mostly below about 12%, no sharp cut-off; inactive = mostly above about 10%;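 note: 100% = mean of DMSO negative control wells on the same plate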); settings: P. berghei liver stage in HepG2, luciferase luminescence, concentration not given here; parasite load remaining: stronger effect = lower value; viability: measured here: HepG2 viability without parasites
[2] = target: 6-phosphogluconate dehydrogenase, decarboxylating (Homo sapiens) (UniProt P52209); assay: 6PGD enzyme inhibitors, primary screen, biochemical, human, recombinant enzyme, NADPH absorbance (AID 1159550); settings: recombinant 6PGD, NADPH absorbance 341 nm; at 10 µM; stronger effect = higher value
6-phosphogluconate dehydrogenase, decarboxylating (Homo sapiens), sequence (P52209 whole entry, looked up): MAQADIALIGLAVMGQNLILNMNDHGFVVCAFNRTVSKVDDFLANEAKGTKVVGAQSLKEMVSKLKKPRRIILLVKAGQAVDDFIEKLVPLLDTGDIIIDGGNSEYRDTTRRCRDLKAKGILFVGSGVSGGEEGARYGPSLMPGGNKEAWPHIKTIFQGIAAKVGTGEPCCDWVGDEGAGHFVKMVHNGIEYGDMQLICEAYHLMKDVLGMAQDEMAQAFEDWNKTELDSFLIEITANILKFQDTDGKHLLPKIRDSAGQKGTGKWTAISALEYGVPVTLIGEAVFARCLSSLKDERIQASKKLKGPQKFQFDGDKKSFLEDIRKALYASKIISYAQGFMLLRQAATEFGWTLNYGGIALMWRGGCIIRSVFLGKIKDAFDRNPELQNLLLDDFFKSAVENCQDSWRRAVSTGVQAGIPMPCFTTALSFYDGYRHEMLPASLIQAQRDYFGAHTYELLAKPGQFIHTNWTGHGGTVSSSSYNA

[3] = differential killing of epithelial or mesenchymal cells, primary screen, imaging, PC-3E GFP, TEM4-18 mCherry, co-culture (AID 1345086;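 active = compounds killing one labelled cell type while sparing the other, by normalised counts and ratio limits, not self-fluorescent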;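 for all read-outs here: cells exposed to compound for 72 h before imaging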;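 for red/green cell ratio (normalised): normalised mesenchymal count divided by normalised epithelial count so high means epithelial killing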); settings: imaging cell counts, at 1 µM; for red/green cell ratio (normalised): actives lie on both sides
[4] = test system: Aerobactin synthetase IucA (Klebsiella pneumoniae hvKP1); assay: Biochemical IucA enzyme inhibition primary screen of the Spectrum library (AID 1346200; call rule not given here;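 note: 100% = wells without compound and 0% = wells lacking enzyme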); settings: malachite green pyrophosphate, A620, at 8 µM, stronger effect = lower value
[5] = sensitizers of A549 cells to miR-34 induction, primary screen, imaging, A549 dox-inducible miR-34, nuclei and caspase counts (AID 1347080;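 active = compounds whose cell count with miR-34 switched on is under 0.7 times the count with it off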); settings: A549 miR-34 inducible, Hoechst nuclei count, 48 h
[6] = survival rescue of mitochondrial mutant cells in low glucose, primary screen, MELAS cybrids, Rieske KO mouse fibroblasts, CellTiter-Glo (AID 1508586;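 active = mean z-score across replicates of 1.96 or higher in either the MELAS or the Rieske mutant cell line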;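 note: z relative to plate mean and SD of compound and empty wells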)
[7] = target: NAD(+) hydrolase SARM1 (Homo sapiens) (UniProt Q6SZW1); assay: SARM1 TIR NADase inhibitors, cell lysate, NAD-Glo luminescence (AID 1508614;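 active = compound whose remaining NAD level is above about 45 nM, limit read from the data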;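 note: higher remaining NAD means stronger inhibition of SARM1 NADase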); settings: SAM-TIR HEK293T lysate NADase, at 1 µM, stronger effect = higher value
NAD(+) hydrolase SARM1 (Homo sapiens), sequence (Q6SZW1 whole entry, looked up, the tested form may be a part): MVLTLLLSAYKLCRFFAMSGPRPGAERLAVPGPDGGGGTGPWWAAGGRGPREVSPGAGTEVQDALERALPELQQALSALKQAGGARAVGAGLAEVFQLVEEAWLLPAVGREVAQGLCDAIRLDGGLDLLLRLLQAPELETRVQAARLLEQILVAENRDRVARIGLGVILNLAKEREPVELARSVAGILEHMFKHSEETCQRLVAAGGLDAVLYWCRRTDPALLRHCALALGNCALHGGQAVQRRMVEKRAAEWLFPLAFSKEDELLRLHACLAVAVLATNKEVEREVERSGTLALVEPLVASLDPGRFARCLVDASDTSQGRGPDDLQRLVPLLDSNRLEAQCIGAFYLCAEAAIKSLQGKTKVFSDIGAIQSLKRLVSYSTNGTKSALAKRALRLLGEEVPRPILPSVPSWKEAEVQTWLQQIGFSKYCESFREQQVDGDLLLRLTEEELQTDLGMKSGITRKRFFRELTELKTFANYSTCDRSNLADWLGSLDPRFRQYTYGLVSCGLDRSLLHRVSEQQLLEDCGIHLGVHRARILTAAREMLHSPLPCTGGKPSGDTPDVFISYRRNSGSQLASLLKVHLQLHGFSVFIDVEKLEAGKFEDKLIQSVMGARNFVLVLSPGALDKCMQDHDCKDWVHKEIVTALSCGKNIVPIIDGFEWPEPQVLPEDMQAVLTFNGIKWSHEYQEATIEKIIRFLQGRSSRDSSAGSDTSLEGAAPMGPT

[8] = target: Mitogen-activated protein kinase 7 (Homo sapiens) (UniProt Q13164); assay: ERK5 transactivation activators in reporter cells, primary screen, cell-based, HTS (AID 1508626;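 active = luciferase signal above three times the same-plate solvent-only control wells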;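 note: luciferase driven by Gal4-ERK5 fusion binding five Gal4 sites before minimal TATA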); settings: HeLa Gal4-ERK5 transactivation, 18 h, at 5 µM, stronger effect = higher value
Mitogen-activated protein kinase 7 (Homo sapiens), sequence (Q13164 whole entry, looked up, the tested form may be a part): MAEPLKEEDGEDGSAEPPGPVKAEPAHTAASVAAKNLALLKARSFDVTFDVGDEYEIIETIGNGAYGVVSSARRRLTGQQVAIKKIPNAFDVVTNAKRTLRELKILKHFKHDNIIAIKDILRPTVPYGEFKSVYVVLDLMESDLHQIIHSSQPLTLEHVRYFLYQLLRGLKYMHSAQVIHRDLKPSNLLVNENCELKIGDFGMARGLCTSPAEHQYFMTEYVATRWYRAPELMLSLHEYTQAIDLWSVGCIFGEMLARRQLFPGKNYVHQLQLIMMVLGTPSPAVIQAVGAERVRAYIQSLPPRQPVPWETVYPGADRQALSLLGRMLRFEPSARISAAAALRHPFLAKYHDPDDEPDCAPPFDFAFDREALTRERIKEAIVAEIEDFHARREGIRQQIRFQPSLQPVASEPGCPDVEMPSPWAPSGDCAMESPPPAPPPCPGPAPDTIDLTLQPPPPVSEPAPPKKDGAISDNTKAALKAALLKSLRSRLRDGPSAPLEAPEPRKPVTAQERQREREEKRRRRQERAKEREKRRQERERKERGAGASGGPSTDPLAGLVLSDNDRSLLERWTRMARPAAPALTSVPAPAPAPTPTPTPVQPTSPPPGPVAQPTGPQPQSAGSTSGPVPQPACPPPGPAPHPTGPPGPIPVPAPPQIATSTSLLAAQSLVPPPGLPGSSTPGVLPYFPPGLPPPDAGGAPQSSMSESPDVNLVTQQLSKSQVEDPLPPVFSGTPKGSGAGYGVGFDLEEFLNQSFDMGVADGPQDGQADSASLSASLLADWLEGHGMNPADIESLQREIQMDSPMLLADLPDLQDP

[9] = viability rescue of complex I mutant cybrids, primary screen, cell-based, galactose medium, ATP luminescence (AID 1645843;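 active = z-score of at least 1.8 in each of two replicates, scored against plate mean and spread of sample wells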;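 note: positive z means more ATP and so rescue of galactose-driven cybrid death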); settings: complex I mutant cybrid cells, 72 h, stronger effect = higher value
[10] = target: ATP-dependent translocase ABCB1 (Homo sapiens) (UniProt P08183); assay: MDR1 (ABCB1) efflux transporter inhibition, cell-based (AID 377; in the data active = fluorescence slope change above about 50%); settings: MDR1-expressing cells, fluorescent substrate accumulation slope; stronger effect = higher value; concentration not given here
ATP-dependent translocase ABCB1 (Homo sapiens), sequence (P08183 whole entry, looked up): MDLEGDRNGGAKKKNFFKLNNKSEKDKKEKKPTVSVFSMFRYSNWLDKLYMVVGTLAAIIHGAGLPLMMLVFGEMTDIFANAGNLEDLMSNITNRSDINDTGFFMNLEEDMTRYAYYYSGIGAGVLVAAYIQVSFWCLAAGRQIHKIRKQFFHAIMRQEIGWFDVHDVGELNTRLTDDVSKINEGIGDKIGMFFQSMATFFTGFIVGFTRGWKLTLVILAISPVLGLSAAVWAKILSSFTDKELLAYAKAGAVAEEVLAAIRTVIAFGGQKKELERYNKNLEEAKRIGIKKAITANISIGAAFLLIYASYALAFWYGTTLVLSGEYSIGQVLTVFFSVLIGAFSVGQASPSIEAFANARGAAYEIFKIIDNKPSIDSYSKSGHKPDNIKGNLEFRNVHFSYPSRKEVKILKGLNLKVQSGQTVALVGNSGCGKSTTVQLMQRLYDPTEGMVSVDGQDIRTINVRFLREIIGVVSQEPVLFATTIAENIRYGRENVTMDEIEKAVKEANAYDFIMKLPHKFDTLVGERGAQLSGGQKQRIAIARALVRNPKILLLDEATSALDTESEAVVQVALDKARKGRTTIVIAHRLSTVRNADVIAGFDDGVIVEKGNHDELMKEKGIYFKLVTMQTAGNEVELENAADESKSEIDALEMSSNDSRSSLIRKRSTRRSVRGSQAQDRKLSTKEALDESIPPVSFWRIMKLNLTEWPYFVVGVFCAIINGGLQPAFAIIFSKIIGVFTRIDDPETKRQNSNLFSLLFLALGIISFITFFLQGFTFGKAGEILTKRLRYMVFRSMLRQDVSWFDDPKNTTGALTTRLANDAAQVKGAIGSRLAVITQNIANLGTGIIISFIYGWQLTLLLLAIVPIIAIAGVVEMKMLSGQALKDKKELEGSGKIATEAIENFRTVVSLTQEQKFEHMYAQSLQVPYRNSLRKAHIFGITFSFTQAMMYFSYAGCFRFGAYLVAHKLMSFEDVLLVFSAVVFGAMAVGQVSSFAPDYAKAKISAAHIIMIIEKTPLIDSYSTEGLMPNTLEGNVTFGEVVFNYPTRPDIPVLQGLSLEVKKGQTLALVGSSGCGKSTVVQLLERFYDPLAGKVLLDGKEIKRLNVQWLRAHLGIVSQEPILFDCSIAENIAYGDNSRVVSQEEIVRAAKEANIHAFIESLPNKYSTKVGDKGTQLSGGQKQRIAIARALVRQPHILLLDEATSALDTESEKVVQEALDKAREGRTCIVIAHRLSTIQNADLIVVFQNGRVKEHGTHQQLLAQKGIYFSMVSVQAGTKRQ

[11] = hESC survival regulators, cell-based (AID 493140; call rule not given here;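 note: cells exposed to compounds for four days before counting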); settings: human embryonic stem cell survival screen; stronger effect = higher value
[12] = test system: Aerobactin synthetase IucA (Klebsiella pneumoniae, hypervirulent); assay: IucA enzyme inhibition, biochemical, LOPAC library, absorbance readout (AID 1346212; call rule not given here;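 note: 100% = no compound wells and 0% = no enzyme wells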); settings: IucA enzyme assay, absorbance (OD) readout; stronger effect = lower value;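 tested at 8 µM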
[13] = polyglutamine-triggered caspase-3 activation inhibitors, cell-based (AID 1583); settings: polyglutamine-induced caspase-3 activation, cell assay; stronger effect = higher value;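 tested at 10 µM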
[14] = suppressors of polyQ aggregation in yeast, 75Q-TubU reporter (AID 1593); settings: Yeast 75Q polyglutamine aggregation reporter
[15] = rescue of polyQ-huntingtin neuronal dysfunction in worms, whole organism, C. elegans mechanosensory neurons, N-terminal huntingtin (AID 1599); settings: touch response, stronger effect = higher value
[16] = inhibitors of mitochondrial cytochrome c release, biochemical, purified mitochondria (AID 1603); settings: stronger effect = lower value;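 note: mouse liver mitochondria challenged with calcium chloride; signal normalized to the plate average as 100%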
[17] = inhibitors of polyQ protein aggregation (AID 1604); settings: polyglutamine-induced protein aggregation inhibition assay; stronger effect = higher value; tested at 2.5 µM
[18] = enhancers of glutamate uptake in motor neurons, MN-1 cell line (AID 1612); settings: MN-1 motor neuron cells, stronger effect = higher value;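 note: tested at 1 µM final; 0% = mean of DMSO vehicle wells on each plate; positive means more glutamate uptake than control and negative means less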
[19] = reducers of polyQ inclusions in PC12 cells, cell-based, NGF-treated PC12, GFPQ80 (AID 1614); settings: PC12 NGF-treated GFP-polyQ80 inclusion reduction;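 note: lower means fewer inclusions and 0 means no inclusions at all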
[20] = suppressors of polyglutamine aggregation in yeast, 75Q-TubH (AID 1616); settings: S. cerevisiae 75Q-TubH polyglutamine aggregation suppression; stronger effect = higher value
[21] = measured here: epithelial PC-3E GFP cell survival
[22] = measured here: mesenchymal TEM4-18 mCherry cell survival
[23] = measured here: relative caspase fold change +Dox/-Dox
[24] = measured here: total cells with miR-34 induction, stronger effect = lower value
[25] = measured here: total cells without miR-34 induction
[26] = MELAS cybrid survival, CellTiter-Glo 48 h, stronger effect = higher value
[27] = Rieske KO mouse fibroblast survival, CellTiter-Glo 72 h
[28] = stronger effect = lower value, cell number ratio, induced over uninduced

SMILES: NC(=O)CS(=O)C(c1ccccc1)c1ccccc1 (stereo not drawn)
- parasite load remaining [1]: 153% (inactive) and 44.2% (inactive) and 93% (inactive)
- viability [1]: 83% and 104% and 71.7%
- inhibition [2]: -7.07% (inactive)
- red/green cell ratio (normalised) [3]: 1.19 (inactive)
- normalised cell number [3, 21]: 1.04
- normalised cell number [3, 22]: 1.24
- activity remaining [4]: 120% (inactive)
- fold change ([5]; stronger effect = lower value): 0.912 (inactive) and 0.928 (inactive) and 0.913 (inactive)
- fold change [5, 23]: 0.934 and 0.471 and 9.69
- cell count [5, 24]: 8970 and 9060 and 12100
- cell count [5, 25]: 9830 and 9770 and 13200
- z-score [6, 26]: 0.264 (inactive)
- z-score [6, 27]: 0.0685
- remaining NAD [7]: 10 nM (inactive)
- luciferase signal [8]: 40 AU (inactive)
- z-score [9]: 0.66 (inactive)

SMILES: C=CCN1CC[C@]23c4c5ccc(O)c4O[C@H]2C(=O)CC[C@@]3(O)[C@H]1C5
- fluorescence slope change [10]: 64.1% (active)
- survival [11]: 31.3 (inactive)
- inhibition [2]: -2.77% (inactive)
- remaining activity [12]: 107% (inactive)
- z-score [6, 26]: 0.056 (inactive) and 0.0574 (inactive)
- z-score [6, 27]: -0.112 and -0.417
- remaining NAD [7]: 10 nM (inactive)
- luciferase signal [8]: 32 AU (inactive)
- z-score [9]: 0.98 (inactive) and -0.48 (inactive) and 0.575 (inactive)

SMILES: FC(F)(F)c1cccc(N2CCNCC2)c1
- inhibition [13]: 28.1%
- score [14]: 1.15
- rescue above control [15]: 0
- cytochrome c release ratio [16]: 0.84
- inhibition of aggregation [17]: 50%
- glutamate uptake change [18]: 0.29%
- inclusion score [19]: 2
- aggregation suppression score [20]: 1.16
- parasite load remaining [1]: 134% (inactive)
- viability [1]: 71.2%
- inhibition [2]: 7.13% (inactive)
- activity remaining [4]: 116% (inactive)
- fold change ([5]; stronger effect = lower value): 0.923 (inactive)
- fold change [5, 23]: 1.38
- cell count [5, 24]: 9590
- cell count [5, 25]: 10400
- z-score [9]: 0.73 (inactive)

SMILES: ClC1=C(Cl)C2(Cl)C3C(Cl)C(Cl)CC3C1(Cl)C2(Cl)Cl (stereo not drawn)
- inhibition [2]: -19% (inactive)

SMILES: CC(C)CC(N(C)C)C1(c2ccc(Cl)cc2)CCC1 (stereo not drawn)
- inhibition [2]: 14.3% (inactive)
- red/green cell ratio (normalised) [3]: 1.04 (inactive)
- normalised cell number [3, 21]: 0.98
- normalised cell number [3, 22]: 1.02
- activity remaining [4]: 121% (inactive)
- z-score [6, 26]: 0.37 (inactive) and 0.394 (inactive)
- z-score [6, 27]: 0.153 and 0.475
- remaining NAD [7]: 10 nM (inactive)
- luciferase signal [8]: 60 AU (inactive)
- z-score [9]: -1.39 (inactive) and -1.34 (inactive) and -2.03 (inactive)

SMILES: O=C(O)COc1ccc(Cl)cc1Cl
- inhibition [2]: -20.1% (inactive)
- red/green cell ratio (normalised) [3]: 1.22 (inactive)
- normalised cell number [3, 21]: 0.89
- normalised cell number [3, 22]: 1.08

SMILES: COc1cc2c(cc1OC)-c1c(oc3c4c(ccc3c1=O)OC(C(C)C)C4)CO2 (stereo not drawn)
- inhibition [2]: -6.79% (inactive)
- red/green cell ratio (normalised) ([3]; counts scaled to control wells, 1 = unselective): 0.93 (inactive)
- normalised cell number [3, 21]: 0.99
- normalised cell number [3, 22]: 0.92

SMILES: C=C[C@H]1CN2CC[C@H]1C[C@H]2[C@H](O)c1ccnc2ccccc12
- fluorescence slope change [10]: 71.3% (active)
- inhibition [13]: 21%
- score [14]: 1.18
- rescue above control [15]: 0.34
- cytochrome c release ratio [16]: 0.75
- inhibition of aggregation [17]: 48.7%
- glutamate uptake change [18]: -2.27%
- inclusion score [19]: 2
- aggregation suppression score [20]: 1.28
- parasite load remaining [1]: 56.2% (inactive) and 85.6% (inactive) and 31.1% (inactive)
- viability [1]: 103% and 68.9% and 98.9%
- inhibition [2]: 5.53% (inactive)
- red/green cell ratio (normalised) [3]: 1.04 (inactive)
- normalised cell number [3, 21]: 1.08
- normalised cell number [3, 22]: 1.12
- activity remaining [4]: 97.1% (inactive)
- fold change ([5]; stronger effect = lower value): 0.86 (inactive) and 0.872 (inactive)
- fold change [5, 23]: 1.26 and 3.36
- cell count [5, 24]: 9250 and 11500
- cell count [5, 25]: 10800 and 13200
- remaining NAD [7]: 10 nM (inactive)
- luciferase signal [8]: 48 AU (inactive)

SMILES: COc1cc2c(cc1OC)[C@@]13CCN4CC5=CCO[C@H]6CC(=O)N2[C@H]1[C@H]6[C@H]5C[C@H]43
- parasite load remaining [1]: 80.5% (inactive)
- viability [1]: 63.8%
- inhibition [2]: 7.74% (inactive)
- remaining NAD [7]: 10 nM (inactive)
- luciferase signal [8]: 76 AU (inactive)

SMILES: COc1cc2c(cc1OC)[C@H]1C(=O)c3ccc4c(c3O[C@H]1CO2)C[C@@H](C(C)C)O4
- inhibition [2]: -1.45% (inactive)

SMILES: Cc1nccc2c1[nH]c1ccccc12
- survival [11]: 12.2 (inactive)
- parasite load remaining [1]: 94.4% (inactive) and 63.5% (inactive)
- viability [1]: 116% and 79%
- inhibition [2]: -8.63% (inactive)
- red/green cell ratio (normalised) [3]: 0.96 (inactive)
- normalised cell number [3, 21]: 0.91
- normalised cell number [3, 22]: 0.87
- activity remaining [4]: 102% (inactive)
- remaining activity [12]: 99.4% (inactive)
- fold change ([5]; stronger effect = lower value): 0.91 (inactive) and 0.859 (inactive)
- fold change [5, 28]: 0.856 (inactive)
- fold change [5, 23]: 1.74 and 1.56 and 1.32
- cell count [5, 24]: 8890 and 7490 and 7920
- cell count [5, 25]: 9780 and 8760 and 9220
- luciferase signal [8]: 132 AU (inactive)
- z-score [9]: -0.38 (inactive) and -0.595 (inactive)

SMILES: CCC1(O)CC(OC2CC(N(C)C)C(O)C(C)O2)c2c(cc3c(c2O)C(=O)c2c(O)ccc(O)c2C3=O)C1C(=O)OC (stereo not drawn)
- inhibition [2]: -0.278% (inactive)

SMILES: CCCCCCCCCc1ccc(O)cc1
- inhibition [2]: 10.5% (inactive)
- red/green cell ratio (normalised) [3]: 0.85 (inactive)
- normalised cell number [3, 21]: 1.34
- normalised cell number [3, 22]: 1.14

SMILES: Clc1ccc(Cl)cc1
- inhibition [2]: 7.33% (inactive)

SMILES: Cc1ccc2cc3c(ccc4ccccc43)c3c2c1CC3
- inhibition [2]: -6.1% (inactive)

SMILES: c1ccc2c3c([nH]c2c1)CNCC3
- parasite load remaining [1]: 59.9% (inactive)
- viability [1]: 85.2%
- inhibition [2]: -0.853% (inactive)
- fold change ([5]; stronger effect = lower value): 0.984 (inactive)
- fold change [5, 23]: 1.28
- cell count [5, 24]: 7470
- cell count [5, 25]: 7600
- z-score [9]: -0.425 (inactive)

SMILES: O=S1OCC2C(CO1)C1(Cl)C(Cl)=C(Cl)C2(Cl)C1(Cl)Cl (stereo not drawn)
- inhibition [2]: 5.97% (inactive)

SMILES: CC[C@H]1CN2CC[C@H]1C[C@@H]2[C@@H](O)c1ccnc2ccc(OC)cc12
- inhibition [2]: 5.31% (inactive)
- remaining NAD [7]: 10 nM (inactive)
- luciferase signal [8]: 16 AU (inactive)

SMILES: CN(C)[C@@H]1C(=O)C(C(N)=O)=C(O)[C@@]2(O)C(=O)C3=C(O)c4c(O)ccc(Cl)c4[C@@](C)(O)[C@H]3C[C@@H]12
- inhibition [13]: 15.6%
- score [14]: 0.9
- rescue above control [15]: 0
- cytochrome c release ratio [16]: 0.82
- inhibition of aggregation [17]: 9.52%
- glutamate uptake change [18]: 10.1%
- inclusion score [19]: 0
- aggregation suppression score [20]: 0.363
- survival [11]: 14.3 (inactive)
- parasite load remaining [1]: 104% (inactive) and 84.9% (inactive) and 79.4% (inactive)
- viability [1]: 73.9% and 86% and 80%
- inhibition [2]: -12.1% (inactive)
- red/green cell ratio (normalised) [3]: 0.9 (inactive) and 1.54 (inactive)
- normalised cell number [3, 21]: 1.16 and 0.93
- normalised cell number [3, 22]: 1.04 and 1.43
- activity remaining [4]: 117% (inactive)
- fold change [5, 28]: 0.926 (inactive)
- fold change [5, 23]: 2.73
- cell count [5, 24]: 9350
- cell count [5, 25]: 10100
- z-score [6, 26]: -3.64 (inactive)
- z-score [6, 27]: -1.98
- remaining NAD [7]: 10 nM (inactive)
- luciferase signal [8]: 60 AU (inactive)

Reference: PubChem BioAssay
